KCNK9 block = inhibitors of human KCNK9 two-pore domain potassium channel; actives 1.2% (n = 310,000); Q9NPC2; HEK293 KCNK9, FluxOR thallium flux fluorescence; stronger effect = lower value; AID 488922; B-score at 10 µM;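 active = ratio B-score over 3 SD below the library mean, with starting fluorescence within 5 SD of its mean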;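 also: negative B-score means less thallium flux so channel inhibition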
ANO1 block = mouse TMEM16A channel inhibition, primary screen; normalized B-score (activity score, 25-100; higher = stronger inhibition) at 10 µM; actives 1.2% (n = 310,000); HEK293 TMEM16A/YFP iodide influx fluorescence, ionomycin; Q8BHY3;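 active = ratio plate-corrected score three or more library SD toward inhibition, starting fluorescence score within five deviations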;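 also: score derived from kinetic fluorescence span divided by baseline fluorescence per well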
KCNK3 inh = human KCNK3 channel inhibition, primary screen; O14649; B-score at 10 µM; actives 0.84% (n = 340,000); AID 602410; CHO-KCNK3 thallium flux, FluxOR fluorescence; stronger effect = lower value;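 active = B-score under library mean minus 4 SD, starting fluorescence ratio at most library mean plus 5 SD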;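 also: more negative B-score means stronger inhibition of thallium flux through KCNK3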
Target sequence (O14649 whole entry, looked up): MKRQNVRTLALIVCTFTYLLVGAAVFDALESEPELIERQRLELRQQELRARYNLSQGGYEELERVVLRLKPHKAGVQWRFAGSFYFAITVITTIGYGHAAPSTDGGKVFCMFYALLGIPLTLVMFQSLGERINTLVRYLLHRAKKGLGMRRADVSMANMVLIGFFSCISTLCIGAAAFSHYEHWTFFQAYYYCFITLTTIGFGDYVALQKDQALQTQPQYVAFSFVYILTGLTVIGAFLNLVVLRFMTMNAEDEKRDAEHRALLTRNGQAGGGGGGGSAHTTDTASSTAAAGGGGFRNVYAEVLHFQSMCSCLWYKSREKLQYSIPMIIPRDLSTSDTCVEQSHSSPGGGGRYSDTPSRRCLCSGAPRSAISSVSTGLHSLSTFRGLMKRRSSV
Kir21 inh = Kir2.1 (mouse) channel inhibition; P35561; HEK293-Kir2.1, FluxOR thallium flux fluorescence; stronger effect = lower value; B-score at 10 µM; actives 0.85% (n = 310,000); AID 1672;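 active = fluorescence ratio B-score at or below minus 3 SD of library scores, with starting-brightness B-score within 2 SD, cut at about -4.2 in these data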;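 also: channel flux triggered by added potassium and thallium sulfate stimulus; B-score of peak minus minimum fluorescence over baseline after thallium stimulus; more negative B-score means stronger Kir2.1 block with less thallium influx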
ANO1 activ = mouse TMEM16A channel activation, primary screen. actives 0.3% (n = 340,000). AID 623877. B-score at 10 µM. HEK293 TMEM16A/YFP-H148Q/I152L, iodide quench fluorescence; stronger effect = lower value;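 active = fluorescence-ratio B-score plate-corrected deviation score at least 3 library SD below zero, with starting fluorescence score within 5 deviations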;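 also: channel opened by trigger with iodide after compound preincubation; score built on the fluorescence ratio of max minus min over baseline; more negative score means more quench and so TMEM16A activation or potentiation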
KCNK3 inh conf = confirmation of human KCNK3 two-pore domain potassium channel inhibitors | CHO-KCNK3 thallium flux, FluxOR fluorescence; 0% buffer, 100% carvedilol maximal block | ratio percent of control, % at 10 µM | actives 99% (n = 2,400) | AID 651638 | shares compounds with KCNK3 inh;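 active = ratio percent of control, averaged over triplicates, above buffer control mean plus 5 SD, cut at about 64% in these data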;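 also: ratio is the fluorescence rise from min to max over baseline after thallium stimulus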
KCNK3 noninduced = KCNK3 inhibitor counter-screen hit in non-induced cells; shares compounds with KCNK3 inh; non-induced KCNK3 parental cells, FluxOR thallium flux; stronger effect = lower value; thallium flux ratio (lower = more inhibition) at 10 µM; actives 40% (n = 2,400);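 active = thallium flux ratio, averaged over three wells, more than 5 SD below the buffer control mean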;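 also: host cells are CHO cells without KCNK3 induction; ratio is peak minus trough fluorescence over baseline then normalized to buffer controls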
Starred values were filed as active, the others as inactive. In the library only some 3.5% were active in any assay of this set; here they are far more common.

How did O=C(OCCNc1nc(-c2ccccc2)nc2ccccc12)c1ccncc1 do in these assays?
KCNK9 block: -7.3*; ANO1 block: inactive; KCNK3 inh: inactive; Kir21 inh: -0.82; ANO1 activ: inactive; KCNK3 inh conf: 124*; KCNK3 noninduced: 0.16*

How did Cc1cc(C)cc(OCC(=O)Nc2ccccc2N2CCCCC2)c1 do in these assays?
KCNK9 block: inactive; ANO1 block: inactive; KCNK3 inh: -10*; Kir21 inh: -1.9; KCNK3 inh conf: 94*; KCNK3 noninduced: inactive

What do the screens show for `CC(C)CSc1nnc2[nH]c(=O)cc(N)n12`?
KCNK9 block: inactive; ANO1 block: inactive; KCNK3 inh: inactive; Kir21 inh: -0.08; ANO1 activ: inactive

How did COc1ccc(C=NNc2ccc([N+](=O)[O-])cn2)cc1 do in these assays?
KCNK3 inh: inactive; ANO1 activ: inactive

Results for COCCn1c(SCc2cccc(F)c2)nc2cc(C(=O)OC)ccc2c1=O ?
KCNK9 block: inactive; ANO1 block: inactive; KCNK3 inh: -9*; Kir21 inh: -1.2; ANO1 activ: inactive; KCNK3 inh conf: 107*; KCNK3 noninduced: inactive

What do the screens show for `Brc1ccc(-c2noc(COc3ccc4ccccc4c3)n2)o1`?
KCNK9 block: inactive; ANO1 block: inactive; KCNK3 inh: -9.1*; Kir21 inh: -3.4; ANO1 activ: inactive; KCNK3 inh conf: 102*; KCNK3 noninduced: inactive

Results for Cc1ccc(C)c(N2CCN(S(=O)(=O)c3cccc4cccnc34)CC2)c1 ?
KCNK9 block: inactive; ANO1 block: inactive; KCNK3 inh: -9.9*; Kir21 inh: -1.6; ANO1 activ: inactive; KCNK3 inh conf: 116*; KCNK3 noninduced: 0.15*

How did CC(OC(=O)CCCN=C1NS(=O)(=O)c2ccccc21)C(=O)NC1CCCCC1C (configuration not stated) do in these assays?
KCNK9 block: inactive; ANO1 block: inactive; KCNK3 inh: inactive; Kir21 inh: -1.6; ANO1 activ: inactive

How did Cc1cc2oc(=O)cc(CN(C)Cc3cccc(F)c3)c2cc1C do in these assays?
KCNK9 block: inactive; ANO1 block: inactive; KCNK3 inh: -8.7*; Kir21 inh: 0.07; ANO1 activ: inactive; KCNK3 inh conf: 112*; KCNK3 noninduced: inactive

What do the screens show for `Cc1ccc2nc(-c3ccccc3)nn2c1`?
KCNK3 inh: inactive; ANO1 activ: inactive

How did O=C(CCc1ccccc1)NNC(=O)c1ccc(Cl)cc1 do in these assays?
KCNK9 block: inactive; ANO1 block: inactive; KCNK3 inh: inactive; Kir21 inh: -0.75; ANO1 activ: inactive

What do the screens show for `O=C(Nc1ccc(Nc2ccccc2)cc1)c1ccc(Cl)c([N+](=O)[O-])c1`?
KCNK9 block: inactive; ANO1 block: inactive; KCNK3 inh: -11*; Kir21 inh: 0.1; ANO1 activ: inactive; KCNK3 inh conf: 125*; KCNK3 noninduced: 0.15*

What do the screens show for `CCOC(=O)/C(N=Nc1c(C)n(C)n(-c2ccccc2)c1=O)=C(/O)c1ccccc1`?
KCNK9 block: inactive; ANO1 block: inactive; KCNK3 inh: -8.9*; Kir21 inh: 0.12; ANO1 activ: inactive; KCNK3 inh conf: 109*; KCNK3 noninduced: inactive

What do the screens show for `CC(=O)Nc1cccc(/C(C)=N/NC(=O)c2ccc(O)cc2)c1`?
KCNK9 block: inactive; ANO1 block: inactive; KCNK3 inh: inactive; Kir21 inh: 0.74; ANO1 activ: inactive

Results for Cc1ccc(/C=N\NC(=O)/C(=C\Nc2nccc(C)n2)NC(=O)c2ccccc2)cc1 ?
KCNK9 block: inactive; ANO1 block: inactive; KCNK3 inh: inactive; Kir21 inh: -0.01; ANO1 activ: inactive

Results for COc1ccc2c(c1)/C(=C\c1cccc(/C=C3/C(=O)Nc4ccc(OC)cc43)n1)C(=O)N2 ?
KCNK3 inh: inactive; ANO1 activ: inactive

How did Cn1c(SCCOc2ccccc2F)nc2ccccc2c1=O do in these assays?
KCNK9 block: inactive; ANO1 block: inactive; KCNK3 inh: -13*; Kir21 inh: 1.2; ANO1 activ: inactive; KCNK3 inh conf: 110*; KCNK3 noninduced: inactive

Assay outcomes (PubChem BioAssay)
